PubChem BioAssay (Tox21)
Records with an inconclusive call do not appear. The source made the active and inactive calls. Unless noted, the call rests on the fitted dose curve; in most records, active means well fitted curve in the direction sought with a large enough effect in the repeat runs; inconclusive means weak or mixed curves; inactive means no such curve, though single readings can be large; an effect the other way counts as inactive or inconclusive.

How the values were obtained:
[1] = qHTS assay to identify small molecule antagonists of the androgen receptor (AR) signaling pathway using the MDA cell line in the presence of 0.5 nM R1881 - cell viability counter screen (AID 1259242); further: nearly all actives have a fitted effect of over 45% in size
Summary of the method: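 Cells seeded at 3,000/well and allowed 5 hr at 37C, 0% CO2 before compound transfer and R1881 (0.5 nM final) addition; 16 hr later, live-cell protease fluorescence indicated cytotoxicity.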

[2] = target: Androgen receptor (Homo sapiens) (UniProt P10275); assay: qHTS assay to identify small molecule antagonists of the androgen receptor (AR) signaling pathway using the MDA cell line in the presence of 0.5 nM R1881 (AID 1259243); further: nearly all actives have a fitted effect of over 50% in size; further: potency means the concentration at half of the fitted maximal effect
Summary of the method: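 Luminescence from an AR/GR-responsive MMTV-luciferase construct in MDA-kb2 breast carcinoma cells, read 30 min after ONE-Glo, following 16 hr co-treatment with compounds and 0.5 nM R1881.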

[3] = target: Estrogen receptor (Homo sapiens) (UniProt P03372); assay: qHTS assay to identify small molecule antagonists of the estrogen receptor alpha (ER-alpha) signaling pathway using the BG1 cell line in the presence of 0.1 nM 17-beta-estradiol (AID 1259244); further: nearly all actives have a fitted effect of over 50% in size
Summary of the method: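 Luciferase signal from VM7Luc4E2 ERE-reporter cells, co-dosed with test compound and 0.1 nM final 17beta-estradiol for 22 h, read with ONE-Glo.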

[4] = qHTS assay to identify small molecule HDAC inhibitors (AID 1259364);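 further: wild-type HCT-116 cells with endogenous class I/II HDAC activity; top concentration of the series differs between compounds; nearly all actives have a fitted effect of over 45% in size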
Summary of the method: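 HCT-116 wt cells, 1,500/well, overnight attach. Compounds (DMSO) 2 h, 37 °C. HDAC-Glo I/II, 30 min RT. Luminescence.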

[5] = qHTS assay to identify small molecule agonists of the sonic hedgehog signaling (Shh) pathway - cell viability counter screen (AID 1259366); further: nearly all actives have a fitted effect of over 50% in size
Summary of the method: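 NIH/3T3-derived 3T3 Gli1-Luc cells (stable Gli1-responsive firefly luciferase reporter) were seeded, rested 4 hr at 37 C/5% CO2, then exposed to compounds in DMSO for 24 hr; viability was read by CellTiter-Fluor fluorescence in the same wells.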

[6] = qHTS assay to identify small molecule antagonists of the sonic hedgehog signaling (Shh) pathway - cell viability counter screen (AID 1259367); further: nearly all actives have a fitted effect of over 55% in size
Summary of the method: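 Conditioned medium drove Shh signaling in 3T3 Gli1-Luc cells exposed to compounds at 37C and 5% CO2. Viability was determined from CellTiter-Fluor fluorescence, with reagent incubated 1 hr after 23 hr of treatment.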

[7] = qHTS assay to identify small molecule agonists of the sonic hedgehog signaling (Shh) pathway (AID 1259368; calls by dose curve; further: series mostly up to about 92 µM; nearly all actives have a fitted effect of over 15% in size)
Summary of the method: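 Following a 24 hr incubation with DMSO-dissolved compounds at 37 C, 5% CO2, Gli1-Luc NIH/3T3-derived cells received luciferase reagent for 30 min at room temperature prior to luminescence measurement.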

[8] = qHTS assay to identify small molecule antagonists of the sonic hedgehog signaling (Shh) pathway (AID 1259369; calls by dose curve; further: nearly all actives have a fitted effect of over 45% in size; further: potency means the concentration at half of the fitted maximal effect)
Summary of the method: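 Read-out is luminescence from a firefly luciferase gene controlled by the Gli1 response element, in 3T3Gli1-Luc cells pre-incubated 4hr then exposed to compounds and conditioned medium for 24hr.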

[9] = target: Estrogen receptor beta (Homo sapiens) (UniProt Q92731); assay: qHTS assay to identify small molecule agonists of the estrogen receptor beta (ER-beta) signaling pathway (AID 1259377; active means well fitted activation curve with a large enough effect in the signal ratio in the repeat runs, not every such curve was filed as active; the % refers to the signal ratio)
Summary of the method: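 ER-beta-UAS-bla HEK293T (GripTite) cells carrying a UAS-driven beta-lactamase reporter, in medium with 2% charcoal-stripped FBS, were exposed to compounds for 16 hr at 37C; LiveBLAzer B/G FRET substrate was then added and fluorescence read after 2 hours at room temperature.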

[10] = target: Estrogen receptor beta (Homo sapiens) (UniProt Q92731); assay: qHTS assay to identify small molecule antagonists of the estrogen receptor beta (ER-beta) signaling pathway (AID 1259378; active means well fitted inhibition curve with a large enough effect in the signal ratio in the repeat runs, not every such curve was filed as active; the % refers to the signal ratio)
Summary of the method: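 ER-beta-UAS-bla HEK293T (GripTite) cells in 2% charcoal-stripped FBS medium were preincubated 6 hr at 37C, dosed with compound, then stimulated with 1 nM E2 (final) for 16 hr; beta-lactamase reporter read by B/G FRET fluorescence after 2 hr substrate loading.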

[11] = qHTS assay to identify small molecule agonists of the androgen receptor (AR) signaling pathway in the presence of an antagonist - cell viability counter screen (AID 1259379);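 further: MDA-kb2 human breast cancer cells carrying an MMTV luciferase reporter; series mostly up to about 92 µM; nearly all actives have a fitted effect of over 25% in size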
Summary of the method: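 Each compound was tested at 15 concentrations on MDA-kb2 cells in the presence of 3.0uM nilutamide. Viability was measured by CellTiter-Fluor fluorescence after a 16 hr incubation at 37C in a CO2-free atmosphere.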

[12] = qHTS assay to identify small molecule agonists of the estrogen receptor beta (ER-beta) signaling pathway - cell viability counter screen (AID 1259380); further: nearly all actives have a fitted effect of over 30% in size; further: potency means the concentration at half of the fitted maximal effect
Summary of the method: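 Compounds dissolved in DMSO were pin-transferred onto ER-beta-UAS-bla HEK293T cells that had settled 6 hr, and exposure ran 16 hr at 37C. Following the reporter read, CellTiter-Glo luminescence after 30 min at room temperature indicated cytotoxicity.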

[13] = target: Androgen receptor (Homo sapiens) (UniProt P10275); assay: qHTS assay to identify small molecule agonists of the androgen receptor (AR) signaling pathway in the presence of an antagonist (AID 1259381; calls by dose curve; further: nearly all actives have a fitted effect of over 15% in size)
Summary of the method: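 Plated MDA-kb2 cells (3,000/well) were pre-incubated 5hr, given nilutamide (3.0uM final) or buffer, then dosed with compounds in DMSO at 15 concentrations. Luciferase activity was quantified by luminescence after 16hr at 37C.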

[14] = qHTS assay to identify small molecule antagonists of the estrogen receptor beta (ER-beta) signaling pathway - cell viability counter screen (AID 1259382); further: series mostly up to about 92 µM; nearly all actives have a fitted effect of over 55% in size
Summary of the method: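 CellTiter-Glo ATP luminescence measured after the LiveBLAzer read in the same wells; ER-beta-UAS-bla HEK293T cells, 16 hr compound treatment with 1nM 17-beta-estradiol agonist at 37C, 5% CO2.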

[15] = target: Estrogen receptor (Homo sapiens) (UniProt P03372); assay: qHTS assay to identify small molecule agonists of the estrogen receptor alpha (ER-alpha) signaling pathway in the presence of an antagonist (AID 1259383; calls by dose curve; further: top concentration of the series differs between compounds; nearly all actives have a fitted effect of over 15% in size)
Summary of the method: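 Luminescent ERE-luciferase reporter, VM7Luc4E2 cells (endogenous ER-alpha); 10.0nM ICI-182,780 final; 15-point compound titration; 22hr at 37C; ONE-Glo, 30min RT.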

[16] = qHTS assay to identify small molecule agonists or antagonists of the thyroid stimulating hormone receptor (TSHR) signaling pathway - wild type cell line counter screen (AID 1259384; calls by dose curve)
Summary of the method: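 Wild-type HEK293 cells were plated 18 h at 37 C/5% CO2, pin-dosed with compound plus Ro20-1724 medium, held 30 min at room temperature, then given cAMP-d2 and anti-cAMP-cryptate; fluorescence was read after 1 h. Fifteen concentrations, triplicate.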

[17] = target: Thyrotropin receptor (Homo sapiens) (UniProt P16473); assay: qHTS assay to identify small molecule antagonists of the thyroid stimulating hormone receptor (TSHR) signaling pathway (AID 1259385; calls by dose curve; further: nearly all actives have a fitted effect of over 20% in size)
Summary of the method: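 TSHR-HEK293 cells were plated and held 18 h at 37C/5% CO2, then given compound plus Ro20-1724 and stimulated with TSH at 1.5 ng/mL final. After 30 min at room temperature, cAMP was detected with cAMP-d2/anti-cAMP-cryptate (1 h) by fluorescence.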

[18] = qHTS assay to identify small molecule agonists of the estrogen receptor alpha (ER-alpha) signaling pathway in the presence of an antagonist - cell viability counter screen (AID 1259386);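 further: series mostly up to about 92 µM; cells exposed to compounds for 22 h at 37 °C before the viability read; nearly all actives have a fitted effect of over 30% in size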
Summary of the method: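 Using estrogen-depleted VM7Luc4E2 cells, the 15-concentration compound series was applied together with 10.0nM ICI-182,780 and incubated 22hr at 37C/5% CO2. Cell viability was then scored by CellTiter-Fluor.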

[19] = qHTS assay to identify small molecule HDAC inhibitors - cell viability counter screen (AID 1259365); further: series mostly up to about 92 µM; nearly all actives have a fitted effect of over 50% in size
Summary of the method: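 Wild-type HCT-116 cells were seeded at 1,500 per well, incubated overnight at 37 C, then exposed to compounds in DMSO for 2hr. Viability was read by CellTiter-Glo luminescence after 30min at room temperature.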
On the % scale 0 is the no-effect control and ±100 the full control effect.

Androgen receptor (Homo sapiens), sequence (P10275 whole entry, looked up): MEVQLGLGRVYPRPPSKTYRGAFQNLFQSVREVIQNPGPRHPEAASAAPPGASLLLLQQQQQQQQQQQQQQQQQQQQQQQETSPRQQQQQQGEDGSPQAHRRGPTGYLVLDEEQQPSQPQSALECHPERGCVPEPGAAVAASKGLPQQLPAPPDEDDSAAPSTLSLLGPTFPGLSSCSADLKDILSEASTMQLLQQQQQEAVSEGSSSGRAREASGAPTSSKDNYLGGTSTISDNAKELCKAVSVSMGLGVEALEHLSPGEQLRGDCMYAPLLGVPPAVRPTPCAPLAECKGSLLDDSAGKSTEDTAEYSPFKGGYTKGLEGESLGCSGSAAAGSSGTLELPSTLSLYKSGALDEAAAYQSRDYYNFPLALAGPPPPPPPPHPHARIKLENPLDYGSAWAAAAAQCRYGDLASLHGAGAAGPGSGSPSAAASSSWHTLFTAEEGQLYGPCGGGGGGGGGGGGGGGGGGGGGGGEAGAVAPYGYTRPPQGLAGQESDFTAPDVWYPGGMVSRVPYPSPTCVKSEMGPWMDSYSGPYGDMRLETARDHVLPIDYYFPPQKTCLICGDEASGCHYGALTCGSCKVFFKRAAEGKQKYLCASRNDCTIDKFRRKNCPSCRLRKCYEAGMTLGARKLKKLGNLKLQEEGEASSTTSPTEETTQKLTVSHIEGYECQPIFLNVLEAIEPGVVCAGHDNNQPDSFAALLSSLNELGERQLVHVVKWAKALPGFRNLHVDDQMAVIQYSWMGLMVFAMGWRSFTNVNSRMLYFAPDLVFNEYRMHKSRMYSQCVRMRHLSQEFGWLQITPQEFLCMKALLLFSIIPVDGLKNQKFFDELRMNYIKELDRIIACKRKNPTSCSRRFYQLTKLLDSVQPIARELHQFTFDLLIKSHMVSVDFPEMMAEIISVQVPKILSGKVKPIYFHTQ
Thyrotropin receptor (Homo sapiens), sequence (P16473 whole entry, looked up): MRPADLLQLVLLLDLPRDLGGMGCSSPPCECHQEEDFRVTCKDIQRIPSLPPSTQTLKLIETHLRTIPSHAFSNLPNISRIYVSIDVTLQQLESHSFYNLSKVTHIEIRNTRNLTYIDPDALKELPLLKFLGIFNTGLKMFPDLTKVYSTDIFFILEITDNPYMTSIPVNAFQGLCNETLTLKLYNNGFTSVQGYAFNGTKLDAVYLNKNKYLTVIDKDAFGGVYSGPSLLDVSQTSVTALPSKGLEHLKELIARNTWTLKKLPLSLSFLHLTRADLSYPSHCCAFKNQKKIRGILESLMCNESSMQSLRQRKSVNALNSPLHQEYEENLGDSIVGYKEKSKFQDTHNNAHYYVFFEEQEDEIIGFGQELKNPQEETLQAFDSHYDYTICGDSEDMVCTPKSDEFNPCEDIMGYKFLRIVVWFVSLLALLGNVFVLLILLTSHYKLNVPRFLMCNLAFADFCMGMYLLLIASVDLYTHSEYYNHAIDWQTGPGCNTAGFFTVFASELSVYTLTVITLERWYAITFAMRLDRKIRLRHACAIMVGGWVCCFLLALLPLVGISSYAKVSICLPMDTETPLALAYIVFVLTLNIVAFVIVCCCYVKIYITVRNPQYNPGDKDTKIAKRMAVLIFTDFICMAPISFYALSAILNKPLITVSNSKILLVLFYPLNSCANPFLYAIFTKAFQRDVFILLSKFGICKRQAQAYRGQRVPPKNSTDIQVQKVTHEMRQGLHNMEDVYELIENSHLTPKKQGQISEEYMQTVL
Estrogen receptor (Homo sapiens), sequence (P03372 whole entry, looked up): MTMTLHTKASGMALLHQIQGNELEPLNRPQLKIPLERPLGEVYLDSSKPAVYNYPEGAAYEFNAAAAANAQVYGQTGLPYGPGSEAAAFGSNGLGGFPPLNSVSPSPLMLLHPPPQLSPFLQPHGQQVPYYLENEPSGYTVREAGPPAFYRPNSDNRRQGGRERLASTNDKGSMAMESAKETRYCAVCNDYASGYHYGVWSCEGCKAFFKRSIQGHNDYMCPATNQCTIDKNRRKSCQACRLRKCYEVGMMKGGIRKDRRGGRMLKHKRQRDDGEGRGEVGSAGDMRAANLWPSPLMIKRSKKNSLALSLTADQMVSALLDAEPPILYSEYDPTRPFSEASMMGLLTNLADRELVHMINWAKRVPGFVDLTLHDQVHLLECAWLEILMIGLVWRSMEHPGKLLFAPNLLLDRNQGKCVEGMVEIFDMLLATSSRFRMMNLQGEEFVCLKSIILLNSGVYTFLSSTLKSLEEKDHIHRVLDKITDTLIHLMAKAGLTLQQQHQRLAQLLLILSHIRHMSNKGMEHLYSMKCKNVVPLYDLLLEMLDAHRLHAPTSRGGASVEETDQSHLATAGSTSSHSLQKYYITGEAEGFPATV
Estrogen receptor beta (Homo sapiens), sequence (Q92731 whole entry, looked up): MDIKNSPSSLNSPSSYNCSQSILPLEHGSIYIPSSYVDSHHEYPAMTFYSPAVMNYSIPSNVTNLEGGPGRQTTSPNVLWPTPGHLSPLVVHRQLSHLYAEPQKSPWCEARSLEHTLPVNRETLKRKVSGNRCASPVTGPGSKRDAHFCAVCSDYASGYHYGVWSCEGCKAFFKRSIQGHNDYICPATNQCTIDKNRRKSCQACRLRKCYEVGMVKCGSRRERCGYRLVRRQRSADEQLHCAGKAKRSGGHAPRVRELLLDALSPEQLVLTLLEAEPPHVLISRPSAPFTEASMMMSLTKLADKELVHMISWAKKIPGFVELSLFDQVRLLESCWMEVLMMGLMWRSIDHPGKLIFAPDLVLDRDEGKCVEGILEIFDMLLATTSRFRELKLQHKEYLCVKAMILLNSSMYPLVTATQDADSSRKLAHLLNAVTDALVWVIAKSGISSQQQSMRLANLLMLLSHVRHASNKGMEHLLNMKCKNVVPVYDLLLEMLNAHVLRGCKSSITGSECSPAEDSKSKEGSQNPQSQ

CCCCCCS
inactive: Potency [1] | Potency [2] | Potency [3] | Potency [4] | Potency [5] | Potency [6] | Potency [7] | Potency [8] | Potency [9] | Potency [10] | Potency [11] | Potency [12] | Potency [13] | Potency [14] | Potency [15] | outcome [16] | Potency [17] | Potency [18]

NC(=O)c1ccccc1N
inactive: Potency [1] | Potency [2] | Potency [3] | Potency [4] | Potency [19] | Potency [5] | Potency [6] | Potency [8] | Potency [11] | Potency [12] | Potency [13] | Potency [14] | Potency [15] | outcome [16] | Potency [18]

COc1cc(C(C)C)c2c(c1)S(=O)(=O)N(COc1cc(=O)n3cccc(OCCN4CCCCC4)c3n1)C2=O
inactive: viability change, negative = cytotoxic [1] -2.69% [at 19 µM] | activity, negative = inhibition [2] -16.6% [at 19 µM] | activity change, negative = inhibition [3] -10.3% [at 19 µM] | activity change, negative = cytotoxicity [19] -0.608% [at 19 µM] | viability change, negative = cytotoxic [5] -0.671% [at 19 µM] | activity change, negative = cytotoxicity [11] 0.166% [at 19 µM] | activity change, negative = cytotoxicity [12] -6.94% [at 19 µM] | activation [13] -1.84% [at 19 µM] | activity change, negative = cytotoxicity [14] -17.6% [at 19 µM] | activation [15] -2.57% [at 19 µM] | cAMP activity change [16] 5.85% [at 18.9 µM] | activity change, negative = cytotoxicity [18] 4.42% [at 19 µM]

O=C(O)c1cccc(Cl)n1
active: Potency [8] 30.6 µM
inactive: Potency [1] | Potency [2] | Potency [3] | Potency [4] | Potency [19] | Potency [5] | Potency [7] | Potency [11] | Potency [12] | Potency [13] | Potency [14] | Potency [15] | outcome [16] | Potency [17] | Potency [18]

CC1=CP(=O)(c2ccccc2)CC1 (stereo not given)
inactive: Potency [1] | Potency [2] | Potency [3] | Potency [19] | Potency [5] | Potency [6] | Potency [7] | Potency [8] | Potency [9] | Potency [10] | Potency [11] | Potency [12] | Potency [13] | Potency [14] | Potency [15] | outcome [16] | Potency [17] | Potency [18]

O=c1cccc[nH]1
inactive: Potency [1] | Potency [2] | Potency [3] | Potency [4] | Potency [19] | Potency [5] | Potency [6] | Potency [8] | Potency [10] | Potency [11] | Potency [12] | Potency [13] | Potency [14] | Potency [15] | outcome [16] | Potency [18]

c1ccc(Sc2ccccc2)cc1
inactive: Potency [1] | Potency [2] | Potency [3] | Potency [4] | Potency [5] | Potency [11] | Potency [12] | Potency [13] | Potency [14] | Potency [15] | outcome [16] | Potency [17] | Potency [18]
active: Potency [8] 27.3 µM

CCCCCCCCC(C)=O
inactive: Potency [1] | Potency [2] | Potency [3] | Potency [4] | Potency [19] | Potency [5] | Potency [6] | Potency [8] | Potency [11] | Potency [12] | Potency [13] | Potency [14] | Potency [15] | outcome [16] | Potency [17] | Potency [18]

Cc1cccc(N(C)C)c1
inactive: Potency [1] | Potency [2] | Potency [3] | Potency [19] | Potency [5] | Potency [6] | Potency [8] | Potency [10] | Potency [11] | Potency [12] | Potency [13] | Potency [14] | Potency [15] | outcome [16] | Potency [17] | Potency [18]

OCCCS
inactive: Potency [1] | Potency [2] | Potency [3] | Potency [19] | Potency [5] | Potency [6] | Potency [7] | Potency [8] | Potency [10] | Potency [11] | Potency [12] | Potency [13] | Potency [14] | Potency [15] | outcome [16] | Potency [17] | Potency [18]

C[C@@H]1CC[C@H]2C(C)(C)[C@H]3C[C@@]12CC[C@@]3(C)O
inactive: Potency [1] | Potency [2] | Potency [3] | Potency [4] | Potency [19] | Potency [5] | Potency [6] | Potency [8] | Potency [9] | Potency [10] | Potency [11] | Potency [12] | Potency [13] | Potency [14] | Potency [15] | outcome [16] | Potency [18]

Cc1cn[nH]c1
inactive: Potency [1] | Potency [2] | Potency [3] | Potency [19] | Potency [5] | Potency [6] | Potency [7] | Potency [9] | Potency [11] | Potency [13] | Potency [14] | Potency [15] | outcome [16] | Potency [17] | Potency [18]

Oc1ccc(-c2ccccc2)c(Cl)c1
inactive: Potency [1] | Potency [3] | Potency [4] | Potency [19] | Potency [7] | Potency [8] | Potency [11] | Potency [14] | Potency [15] | outcome [16] | Potency [17] | Potency [18]
active: Potency [2] 1.93 µM | Potency [12] 27.3 µM

CCCCOCC
inactive: Potency [1] | Potency [2] | Potency [4] | Potency [19] | Potency [5] | Potency [6] | Potency [7] | Potency [9] | Potency [10] | Potency [11] | Potency [12] | Potency [13] | Potency [14] | outcome [16] | Potency [17] | Potency [18]
